An excerpt weighted towards active compounds, which were near 7.4% of everything screened.
Rab9 prom act: activates the Rab9 promoter | Huh7 Rab9 promoter-luciferase reporter, luminescence, 24 h | 2.8% of 320,000 active | Potency, µM (highest dose often 9.22 µM), inactives show at the highest dose activation, negative = inhibition, usual class: activators; also: % of control where 0% means no effect; nearly all actives have a fitted effect of over 60% in size
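Huh7 cells stably carrying a Rab9 promoter-luciferase reporter, 1500 cells per well in OP-MEM I with 10% FBS, treated with compound 24 hours at 37C. Luciferase activity read by luminescence after 10 minutes with Amplite reagent.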
NPC1 prom act: NPC1 promoter activation. AID 485313. 2.4% of 320,000 active. Huh7 NPC1 promoter luciferase reporter, 24 h. Potency, µM (titrated, usually from 9.22 µM), for inactives: at the top dose activation, actives largely listed as activators; also: % of control where 0% means no effect; nearly all actives have a fitted effect of over 60% in size
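NPC1 promoter–luciferase Huh7 cells; 24 h compound; luminescence.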
SMN2 splice up: SMN2 splice variant enhancement. HEK293 SMN2-luciferase splicing reporter, luminescence, 30-36 h. Potency, µM (doses to about 46.1 µM), without a hit: at the highest dose activity change, positive = activation, hits mostly activators. 2.8% of 210,000 active. AID 1458; also: % of control where 0% means no effect; nearly all actives have a fitted effect of over 55% in size
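HEK293 cells carry an SMN2 minigene-luciferase reporter in which exon 7 inclusion puts luciferase in frame. Cells were seeded at 2000 cells/well, attached for 10-12 hours, then exposed to compounds for 30-36 hours at 37C before ONE-Glo luminescence.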
ELG1 genotoxic: induces genotoxicity in HEK293T cells with luciferase-tagged ELG1 | HEK293T ELG1-luciferase reporter, luminescence, 16 h | Potency, µM (series often up to 46 µM), inactives show at the top dose activity change, positive = activation, usual class: activators | 1.3% of 330,000 active; also: % of control where 0% means no effect; nearly all actives have a fitted effect of over 60% in size
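Reporter readout depends on ELG1 protein level, which increases with genetic stress. After 16 hr compound exposure at 37 °C, luciferase activity was quantified using ONE-Glo.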
FLuc modulator: counter-screen for miR-21 project: firefly luciferase inhibitors or activators | 6.9% of 360,000 active | AID 588342 | Potency, µM (highest dose often 57.5 µM), for inactives: top-dose activity change, negative = inhibition, hits mostly inhibitors | purified FLuc, Km substrates, luminescence inhibition;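 also: plate controls were vehicle for no effect and reference inhibitor for full effect; nearly all actives have a fitted effect of over 55% in size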
Target sequence (P08659 whole entry, looked up): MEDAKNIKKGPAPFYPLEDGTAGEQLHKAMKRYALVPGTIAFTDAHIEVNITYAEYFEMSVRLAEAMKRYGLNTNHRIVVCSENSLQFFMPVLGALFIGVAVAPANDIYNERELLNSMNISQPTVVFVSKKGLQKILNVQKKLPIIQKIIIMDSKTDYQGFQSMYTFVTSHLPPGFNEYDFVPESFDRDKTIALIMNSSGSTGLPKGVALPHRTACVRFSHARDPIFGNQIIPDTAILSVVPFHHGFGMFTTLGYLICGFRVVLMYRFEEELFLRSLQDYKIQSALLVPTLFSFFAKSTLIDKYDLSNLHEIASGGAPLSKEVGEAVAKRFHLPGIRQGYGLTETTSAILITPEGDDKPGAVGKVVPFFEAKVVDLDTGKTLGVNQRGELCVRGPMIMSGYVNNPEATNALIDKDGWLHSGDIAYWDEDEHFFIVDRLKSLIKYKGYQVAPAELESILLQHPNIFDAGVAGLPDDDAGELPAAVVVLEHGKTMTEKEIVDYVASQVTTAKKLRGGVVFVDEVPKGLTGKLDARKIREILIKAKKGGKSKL
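Biochemical qHTS of compounds, final roughly 60 µM downward over six points, against 10 nM purified firefly luciferase using Km concentrations of substrates (10 uM D-luciferin, 10 uM ATP) in Tris acetate pH 7.5 buffer; luminescence output.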
KinaseGlo FLuc: blocks Kinase-Glo luciferase, a counter-screen artifact; Q27757; Kinase-Glo luciferase, ATP luminescence, 8 min; Potency, µM (doses to about 38.3 µM), for the others: at the highest dose activity change, negative = inhibition, most hits filed as inhibitors; 0.28% of 200,000 active; AID 1379; also: % is scaled to controls: 0 for no effect and ±100 for the full control effect; nearly all actives have a fitted effect of over 60% in size
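Kinase-Glo luciferase light output from ATP and luciferin was measured with 10 uM ATP, within the enzyme's linear range. Buffer: 50 mM imidazole pH 7.2, 50 mM KCl, 7 mM MgCl2, 0.01% Tween 20, 0.05% BSA; luminescence read after 8 min at ambient temperature.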
* marks the source's active call; other numbers are inactive results; ? = inconclusive; / = not tested or not shown. Calls follow the shape of the dose curve; as a rule, active = well fitted curve in the direction sought with a large enough effect; inconclusive = small, poorly fitted or top-dose-only effect, or another doubt; inactive = no such curve, though single readings can be large; an effect the other way counts as inactive or inconclusive. Potency is read from the fitted curve at half-maximal effect.

SMILES	Rab9 prom act	NPC1 prom act	SMN2 splice up	ELG1 genotoxic	FLuc modulator	KinaseGlo FLuc
Clc1ccccc1OCCn1cnc2ccccc21	?	26.5%	-19.4%	?	16.9µM*	-3.5%
COc1ccccc1N1CCN(C(=O)/C=C/c2ccccc2)CC1	-1.4%	7.7%	12.3%	2.5%	1.3%	3.2%
CSc1ccc(/C=N/NC(=O)c2ccc(O)cc2)cc1	2.51µM*	?	?	?	4.78µM*	12.6µM*
C=CCOC(=O)N[C@@H](c1ccc(Br)cc1)C(C(C)=O)C(C)=O	/	/	8.0%	/	/	1.8%
COc1cccc(Nc2nnc(SCc3nc4ccccc4s3)s2)c1	?	?	-11.0%	14.8%	13.5µM*	-1.5%
Cc1ccccc1-c1nnn(Cc2ccc(-c3nn[nH]n3)cc2)n1	3.9%	1.2%	-4.0%	-2.2%	?	2.8%
CC(=O)Nc1ccccc1C(=O)C(=O)Nc1ccccc1	?	?	?	1.9%	2.1%	-0.9%
O=C(Nc1nc(-c2cccs2)cs1)c1ccc(Cl)s1	23.1%	24.7%	-93.8%	?	13.5µM*	2.8%
CC1=NN(CCC#N)C(=O)/C1=C/c1ccc(N(C)C)cc1	3.3%	1.4%	-0.2%	4.6%	19µM*	-13.7%
COCCn1c(C)cc(C(=O)COC(=O)c2ccc(NC(=O)CC#N)cc2)c1C	2.24µM*	2.82µM*	11.2µM*	?	10.7µM*	-3.1%
CC(Oc1ccc(Cl)cc1Cl)C(=O)OCn1nnc2ccccc2c1=O (stereo unspecified)	1.4%	-3.9%	-6.3%	1.1%	-0.2%	-1.0%
Cc1c(Cl)sn(-c2ccc(Cl)cc2)c1=O	-39.4%	-24.0%	-99.0%	1.2%	8.49µM*	-2.3%
CC(C)CCNC(=O)C(=O)Nc1c2c(nn1-c1ccc(Cl)cc1)CSC2	/	/	/	/	-11.3%	/
O=C(CNC(=O)c1ccc2c(c1)OCCO2)N/N=C/c1ccc([N+](=O)[O-])cc1	1.7%	-5.0%	/	?	-0.2%	/
CC1CCN(c2ccc(-c3cccc(NC(=O)c4ccco4)c3)nn2)CC1	1µM*	1.26µM*	/	0.517µM*	0.151µM*	/
CCOc1ccc(-c2ncnn2-c2sc3c(c2C#N)CCCCC3)cc1	/	/	-16.1%	/	?	/
COc1cccc([C@@H]2Oc3ccc(Br)cc3C[C@H]2OC(=O)N[C@H](C)C2CCCCC2)c1	/	/	2.5%	/	/	1.9%
C/C(=N\Nc1nc(N2CCOCC2)nc(N2CCOCC2)n1)c1cccs1	-7.8%	-0.2%	-3.1%	-2.1%	2.4%	-2.9%
O=C(Cn1cc(S(=O)(=O)N2CCN(c3ccccc3F)CC2)c2ccccc2c1=O)Nc1cccc(C(F)(F)F)c1	/	/	-2.2%	/	5.1%	/
COCCn1c(=O)c(-c2ccc(Cl)cc2)nc2cnc(OC)nc21	/	/	-0.4%	/	/	1.0%
O=C(Cc1nc2ccccc2[nH]1)c1cccc([N+](=O)[O-])c1	5.6%	?	/	-6.1%	23.9µM*	/
C/C(CC(=O)N1CCN(C=O)CC1)=N\NC(=O)c1cc2ccccc2cc1O	-5.1%	-3.1%	15.7%	0.2%	21.3µM*	-0.9%
CC(C)Nc1nnc(SCC(=O)Nc2ccc3c(c2)C(=O)c2ccccc2C3=O)s1	3.55µM*	?	14.1µM*	-4.0%	?	1.7%
O=C(O)c1ccc(NC(=O)c2cn(-c3ccccc3)nc2-c2ccccc2)cc1	27.9%	23.4%	?	11.3%	1.2µM*	0.7%
c1cncc(CNc2cccc(-c3nc4ccccc4[nH]3)c2)c1	2.51µM*	2.82µM*	0.891µM*	?	7.57µM*	-20.8%
SMILES	Rab9 prom act	NPC1 prom act	SMN2 splice up	ELG1 genotoxic	FLuc modulator	KinaseGlo FLuc
O=C(NCCO)c1cccc(Cl)c1	0.0063µM*	?	-2.4%	/	4.4%	-2.8%
Cc1ccc(-c2csc(NC(=O)N3CCOCC3)n2)cc1	15.5%	5.2%	-24.6%	?	26.9µM*	3.6%
Cc1ccc(NC(=O)Nc2cc(C)on2)cc1	?	?	?	-6.5%	15.1µM*	-3.0%
O=C(NCCc1nc2ccccc2[nH]1)c1cccc(Br)c1	-3.9%	0.2%	-12.0%	0.2%	6.1%	0.2%
NC(=O)COc1ccc(C(=O)/C=C2/C(=O)Nc3ccccc32)cc1	-4.9%	2.9%	/	15.0%	10.7µM*	/
CSc1cccc(NC(=O)CNC(=O)c2ccc3c(c2)OCO3)c1	5.3%	-2.3%	/	2.9%	-1.0%	/
CN1/C(=C\C=C2/C(=O)Oc3ccccc3C2=O)C(C)(C)c2ccccc21	2.82µM*	?	?	?	?	1.2%
CN(CCO)c1c2c(nc3cc(-c4cccc(F)c4)nn13)CCCC2	3.55µM*	3.55µM*	23.3%	?	23.9µM*	3.1%
COc1cc2[nH]c(=O)n(CCCC(=O)NCc3ccccc3Cl)c(=O)c2cc1OC	/	/	-1.8%	/	-5.9%	/
CCCc1ccc2oc(C(=O)N3CCC(COC)C3)c(C)c2c1 (stereo unspecified)	2.82µM*	2.82µM*	/	?	12µM*	/
CCOc1ccccc1CNC(=O)Cn1nc(C)c2nn(-c3ccc(Cl)cc3)c(C)c2c1=O	/	/	/	/	3.4%	/
CS(=O)(=O)CC[C@@H](C(=O)NCCc1ccccc1)N1Cc2ccccc2C1=O	/	/	-3.2%	/	-0.1%	/
Cc1ccc(NCC(=O)N/N=C\C(Br)=C\c2ccccc2)cc1	2.7%	-2.1%	8.8%	5.3%	6.8%	1.8%
O=c1c2cccnc2n(Cc2ccccc2F)c(=O)n1Cc1ccc(F)cc1	/	/	-2.0%	/	0.3%	/
CC(=O)c1cc(NC(=O)c2ccc(C)cc2)c(=O)oc1/C=C/N(C)C	20.7%	-1.1%	?	3.1%	5.36µM*	6.6%
CCC/C=C(\CCC)C(NS(=O)(=O)c1ccccc1)c1ccc(C(F)(F)F)cc1 (stereo unspecified)	/	/	-17.5%	/	/	-6.3%
CCC(=O)N/C(N)=N/c1nc2ccccc2o1	1.12µM*	3.98µM*	/	?	10.7µM*	/
CCOC(=O)c1cc(-c2nnc(-c3ccc(Cl)cc3)o2)c(C)nc1C	-3.3%	-0.3%	-18.4%	2.3%	0.6%	1.5%
O=C(O)c1cccc(NC(=O)c2cn(-c3ccccc3)nc2-c2cccc(Br)c2)c1	-4.9%	1.4%	/	-0.1%	?	/

Screening results deposited in PubChem by National Center for Advancing Translational Sciences (NCATS).
